# According to PMC7862700, “An all-to-all approach to the identification of sequence-specific readers for epigenetic DNA modifications on cytosine”:
# How the values were obtained:
# Experiment in all cases: DAPPL (digital affinity profiling via proximity ligation, sequencing); 10 mM Tris-HCl pH 7.5, 50 mM NaCl, 1 mM DTT, 4% glycerol, room temperature, 30 min; GST-TFs on glutathione beads, 16-mer random dsDNA library, 0.1% formaldehyde crosslink after washing; high values mean tight binding
# [1] = target: T1, FLI1 (Homo sapiens, UniProt Q01543 1-452); details: protein: recombinant; tags: N-terminal GST; dsDNA, one strand shown
# T1 sequence: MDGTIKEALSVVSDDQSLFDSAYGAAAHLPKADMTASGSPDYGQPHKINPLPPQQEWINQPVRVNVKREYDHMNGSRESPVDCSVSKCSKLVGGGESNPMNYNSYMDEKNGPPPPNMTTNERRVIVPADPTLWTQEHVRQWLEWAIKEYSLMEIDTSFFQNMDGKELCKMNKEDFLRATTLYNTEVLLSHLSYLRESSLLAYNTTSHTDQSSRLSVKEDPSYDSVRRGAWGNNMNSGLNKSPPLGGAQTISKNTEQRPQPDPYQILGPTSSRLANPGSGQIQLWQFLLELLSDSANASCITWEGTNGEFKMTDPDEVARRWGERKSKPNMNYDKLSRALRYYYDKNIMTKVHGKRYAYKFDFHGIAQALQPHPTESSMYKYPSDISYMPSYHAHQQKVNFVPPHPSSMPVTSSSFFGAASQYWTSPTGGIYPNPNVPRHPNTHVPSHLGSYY
# In short: (§1)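 A tag-only sample was pooled with DNA-barcoded human transcription factors that had been expressed in yeast as GST fusions and captured on glutathione beads. The pools were incubated for 30 min at room temperature with 200 nmole of a random double-stranded 16-mer DNA library in Tris/NaCl/DTT/glycerol buffer, then washed, crosslinked with 0.1% formaldehyde, proximity-ligated (BsaI/T4 ligase, 1 h, 37 °C), PCR-amplified and sequenced on an Illumina NextSeq500. Binding signal is each hexamer's read frequency for a factor divided by its frequency for the tag-only sample.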
# [2] = target: T2, ELK1 (Homo sapiens, UniProt P19419 1-428); details: protein: recombinant; tags: N-terminal GST; dsDNA, one strand shown
# T2 sequence: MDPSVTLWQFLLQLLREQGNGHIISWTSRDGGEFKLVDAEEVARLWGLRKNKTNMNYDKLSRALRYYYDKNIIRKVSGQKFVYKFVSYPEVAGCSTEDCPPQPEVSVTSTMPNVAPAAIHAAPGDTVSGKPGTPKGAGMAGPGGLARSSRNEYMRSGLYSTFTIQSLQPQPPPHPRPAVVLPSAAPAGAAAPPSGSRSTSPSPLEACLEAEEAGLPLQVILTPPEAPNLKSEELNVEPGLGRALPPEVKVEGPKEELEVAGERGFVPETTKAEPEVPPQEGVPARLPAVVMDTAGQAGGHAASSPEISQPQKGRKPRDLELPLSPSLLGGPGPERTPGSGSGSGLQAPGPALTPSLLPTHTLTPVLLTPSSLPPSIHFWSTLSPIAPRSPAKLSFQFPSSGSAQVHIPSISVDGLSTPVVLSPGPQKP
# In short: as §1
# [3] = target: T3, GABPA (Homo sapiens, UniProt Q06546 1-454); details: protein: recombinant; tags: N-terminal GST; dsDNA, one strand shown
# T3 sequence: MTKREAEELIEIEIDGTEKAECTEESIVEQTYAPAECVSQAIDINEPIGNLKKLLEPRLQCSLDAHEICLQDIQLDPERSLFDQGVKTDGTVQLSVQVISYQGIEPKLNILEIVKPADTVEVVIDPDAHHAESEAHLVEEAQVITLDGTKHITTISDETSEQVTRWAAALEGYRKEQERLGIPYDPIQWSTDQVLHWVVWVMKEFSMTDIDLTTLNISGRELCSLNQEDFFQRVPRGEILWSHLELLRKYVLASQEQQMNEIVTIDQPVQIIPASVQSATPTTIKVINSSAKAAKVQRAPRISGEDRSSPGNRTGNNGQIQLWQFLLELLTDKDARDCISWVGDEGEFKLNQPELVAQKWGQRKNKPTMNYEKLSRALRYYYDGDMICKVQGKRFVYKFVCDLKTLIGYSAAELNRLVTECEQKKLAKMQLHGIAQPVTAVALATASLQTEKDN
# In short: as §1
# [4] = target: T4, ERG (Homo sapiens, UniProt P11308 1-479); details: protein: recombinant; tags: N-terminal GST; dsDNA, one strand shown
# T4 sequence: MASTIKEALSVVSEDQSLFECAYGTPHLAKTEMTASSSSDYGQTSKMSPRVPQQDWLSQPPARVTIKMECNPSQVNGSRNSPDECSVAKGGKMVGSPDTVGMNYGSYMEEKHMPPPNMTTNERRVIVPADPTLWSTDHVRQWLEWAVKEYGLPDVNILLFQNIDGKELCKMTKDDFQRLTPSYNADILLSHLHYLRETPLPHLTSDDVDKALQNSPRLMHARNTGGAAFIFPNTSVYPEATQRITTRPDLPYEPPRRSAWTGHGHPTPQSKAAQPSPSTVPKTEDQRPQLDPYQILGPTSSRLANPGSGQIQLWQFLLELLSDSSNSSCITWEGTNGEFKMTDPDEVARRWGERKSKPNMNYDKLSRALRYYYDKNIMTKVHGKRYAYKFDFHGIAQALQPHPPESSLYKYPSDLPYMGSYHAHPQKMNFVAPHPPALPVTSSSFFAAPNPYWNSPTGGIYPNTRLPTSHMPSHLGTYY
# In short: as §1
# [5] = target: ELF1 (Homo sapiens, UniProt P32519 1-619); details: protein: recombinant; tags: N-terminal GST; dsDNA, one strand shown
# Chain of ELF1 (P32519 whole entry): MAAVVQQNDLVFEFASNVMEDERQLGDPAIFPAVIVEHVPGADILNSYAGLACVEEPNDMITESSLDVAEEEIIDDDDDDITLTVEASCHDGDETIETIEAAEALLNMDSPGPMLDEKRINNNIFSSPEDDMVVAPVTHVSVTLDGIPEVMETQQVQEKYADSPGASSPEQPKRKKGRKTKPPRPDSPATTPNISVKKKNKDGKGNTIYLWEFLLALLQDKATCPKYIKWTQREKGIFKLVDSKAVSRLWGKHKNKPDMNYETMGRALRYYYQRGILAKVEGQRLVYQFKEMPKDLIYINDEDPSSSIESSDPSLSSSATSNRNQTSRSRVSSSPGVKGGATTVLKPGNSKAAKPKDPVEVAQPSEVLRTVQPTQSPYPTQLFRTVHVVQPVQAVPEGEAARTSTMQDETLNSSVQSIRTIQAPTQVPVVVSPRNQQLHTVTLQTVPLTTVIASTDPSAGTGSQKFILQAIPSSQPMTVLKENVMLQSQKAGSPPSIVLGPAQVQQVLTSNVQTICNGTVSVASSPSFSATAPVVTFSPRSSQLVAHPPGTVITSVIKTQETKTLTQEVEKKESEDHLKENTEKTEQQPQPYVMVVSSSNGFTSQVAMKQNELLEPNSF
# In short: as §1
# [6] = target: T5, EHF (Homo sapiens, UniProt Q9NZC4 1-300); details: protein: recombinant; tags: N-terminal GST; dsDNA, one strand shown
# T5 sequence: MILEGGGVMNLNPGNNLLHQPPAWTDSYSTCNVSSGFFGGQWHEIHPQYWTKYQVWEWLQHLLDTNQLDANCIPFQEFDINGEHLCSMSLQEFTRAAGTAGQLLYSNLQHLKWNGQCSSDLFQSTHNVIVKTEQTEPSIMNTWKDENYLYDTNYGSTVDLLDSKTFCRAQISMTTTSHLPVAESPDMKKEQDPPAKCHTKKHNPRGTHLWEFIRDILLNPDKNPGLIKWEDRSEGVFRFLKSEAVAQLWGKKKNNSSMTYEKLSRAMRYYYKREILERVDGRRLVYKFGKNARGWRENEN
# In short: as §1
# [7] = target: SPI1 (Homo sapiens, UniProt P17947 1-270); details: protein: recombinant; tags: N-terminal GST; dsDNA, one strand shown
# In short: as §1
# [8] = target: SPIB (Homo sapiens, UniProt Q01892 1-262); details: protein: recombinant; tags: N-terminal GST; dsDNA, one strand shown
# Chain of SPIB (Q01892 whole entry): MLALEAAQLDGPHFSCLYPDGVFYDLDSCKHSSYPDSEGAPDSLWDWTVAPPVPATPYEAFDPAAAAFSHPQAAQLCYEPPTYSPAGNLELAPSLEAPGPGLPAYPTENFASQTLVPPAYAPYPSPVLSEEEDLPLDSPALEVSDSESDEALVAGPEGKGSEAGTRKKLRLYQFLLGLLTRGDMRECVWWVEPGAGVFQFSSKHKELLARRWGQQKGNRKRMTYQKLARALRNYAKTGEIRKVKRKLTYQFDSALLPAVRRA
# In short: as §1
# [9] = target: T6, ELK3 (Homo sapiens, UniProt P41970 1-407); details: protein: recombinant; tags: N-terminal GST; dsDNA, one strand shown
# T6 sequence: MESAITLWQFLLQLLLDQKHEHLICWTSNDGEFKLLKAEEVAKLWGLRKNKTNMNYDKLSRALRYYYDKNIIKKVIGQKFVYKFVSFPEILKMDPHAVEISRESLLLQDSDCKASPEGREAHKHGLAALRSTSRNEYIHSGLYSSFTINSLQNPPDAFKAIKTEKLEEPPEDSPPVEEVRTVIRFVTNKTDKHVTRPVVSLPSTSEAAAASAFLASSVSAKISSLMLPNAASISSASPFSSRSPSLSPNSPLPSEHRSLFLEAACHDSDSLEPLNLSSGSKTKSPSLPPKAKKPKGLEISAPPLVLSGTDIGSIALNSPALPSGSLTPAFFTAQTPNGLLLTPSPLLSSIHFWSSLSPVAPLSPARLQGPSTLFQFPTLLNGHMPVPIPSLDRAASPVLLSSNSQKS
# In short: as §1
# [10] = target: T7, FEV (Homo sapiens, UniProt Q99581 1-238); details: protein: recombinant; tags: N-terminal GST; dsDNA, one strand shown
# T7 sequence: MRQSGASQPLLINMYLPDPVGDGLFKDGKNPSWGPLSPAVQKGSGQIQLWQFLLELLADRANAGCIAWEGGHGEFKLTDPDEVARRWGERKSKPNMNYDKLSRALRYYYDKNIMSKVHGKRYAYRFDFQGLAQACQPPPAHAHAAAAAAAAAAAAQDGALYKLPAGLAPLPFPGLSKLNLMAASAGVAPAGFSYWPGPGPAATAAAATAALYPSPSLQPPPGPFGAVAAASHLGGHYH
# In short: as §1
# [11] = target: ETV5 (Homo sapiens, UniProt P41161 1-510); details: protein: recombinant; tags: N-terminal GST; dsDNA, one strand shown
# Chain of ETV5 (P41161 whole entry): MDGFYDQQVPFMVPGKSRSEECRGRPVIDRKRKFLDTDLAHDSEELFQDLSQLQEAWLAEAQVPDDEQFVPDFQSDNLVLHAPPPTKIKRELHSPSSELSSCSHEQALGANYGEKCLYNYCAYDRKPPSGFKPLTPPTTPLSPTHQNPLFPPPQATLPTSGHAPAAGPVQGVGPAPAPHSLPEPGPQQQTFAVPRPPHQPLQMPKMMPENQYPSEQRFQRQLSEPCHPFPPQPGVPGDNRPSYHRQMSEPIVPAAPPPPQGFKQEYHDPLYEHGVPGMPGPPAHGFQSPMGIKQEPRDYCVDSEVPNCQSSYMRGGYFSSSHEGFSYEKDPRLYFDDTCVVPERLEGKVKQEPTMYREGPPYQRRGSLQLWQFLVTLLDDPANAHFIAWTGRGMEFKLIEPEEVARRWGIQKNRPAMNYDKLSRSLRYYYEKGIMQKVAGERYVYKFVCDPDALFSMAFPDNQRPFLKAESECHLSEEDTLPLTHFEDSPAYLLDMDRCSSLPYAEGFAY
# In short: as §1
# [12] = target: HSF1 (Homo sapiens, UniProt Q00613 1-529); details: protein: recombinant; tags: N-terminal GST; chain copies: 3; dsDNA, one strand shown
# Chain of HSF1 (Q00613 whole entry): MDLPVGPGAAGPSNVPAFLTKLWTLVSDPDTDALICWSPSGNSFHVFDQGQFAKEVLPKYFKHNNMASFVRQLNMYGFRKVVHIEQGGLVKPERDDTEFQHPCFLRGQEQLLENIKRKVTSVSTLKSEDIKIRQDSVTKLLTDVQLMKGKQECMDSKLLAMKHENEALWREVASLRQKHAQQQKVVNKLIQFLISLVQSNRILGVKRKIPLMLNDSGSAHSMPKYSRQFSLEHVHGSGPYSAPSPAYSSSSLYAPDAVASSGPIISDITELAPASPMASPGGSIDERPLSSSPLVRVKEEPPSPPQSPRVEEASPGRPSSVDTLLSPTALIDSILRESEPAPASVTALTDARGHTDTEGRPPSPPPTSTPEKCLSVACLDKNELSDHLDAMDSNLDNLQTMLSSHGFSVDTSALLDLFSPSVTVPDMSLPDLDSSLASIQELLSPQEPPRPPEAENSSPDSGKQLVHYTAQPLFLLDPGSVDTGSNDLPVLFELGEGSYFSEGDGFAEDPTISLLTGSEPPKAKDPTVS
# In short: as §1
# [13] = target: T8, SPIC (Homo sapiens, UniProt Q8N5J4 1-248); details: protein: recombinant; tags: N-terminal GST; dsDNA, one strand shown
# T8 sequence: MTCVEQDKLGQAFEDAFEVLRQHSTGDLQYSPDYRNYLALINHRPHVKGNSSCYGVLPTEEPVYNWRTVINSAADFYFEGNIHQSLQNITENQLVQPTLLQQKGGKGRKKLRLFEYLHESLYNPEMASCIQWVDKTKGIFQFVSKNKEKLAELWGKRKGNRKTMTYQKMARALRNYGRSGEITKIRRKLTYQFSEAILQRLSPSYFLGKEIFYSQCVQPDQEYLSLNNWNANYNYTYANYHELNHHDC
# In short: as §1
# [14] = target: ELF4 (Homo sapiens, UniProt Q99607 1-663); details: protein: recombinant; tags: N-terminal GST; dsDNA, one strand shown
# Chain of ELF4 (Q99607 whole entry): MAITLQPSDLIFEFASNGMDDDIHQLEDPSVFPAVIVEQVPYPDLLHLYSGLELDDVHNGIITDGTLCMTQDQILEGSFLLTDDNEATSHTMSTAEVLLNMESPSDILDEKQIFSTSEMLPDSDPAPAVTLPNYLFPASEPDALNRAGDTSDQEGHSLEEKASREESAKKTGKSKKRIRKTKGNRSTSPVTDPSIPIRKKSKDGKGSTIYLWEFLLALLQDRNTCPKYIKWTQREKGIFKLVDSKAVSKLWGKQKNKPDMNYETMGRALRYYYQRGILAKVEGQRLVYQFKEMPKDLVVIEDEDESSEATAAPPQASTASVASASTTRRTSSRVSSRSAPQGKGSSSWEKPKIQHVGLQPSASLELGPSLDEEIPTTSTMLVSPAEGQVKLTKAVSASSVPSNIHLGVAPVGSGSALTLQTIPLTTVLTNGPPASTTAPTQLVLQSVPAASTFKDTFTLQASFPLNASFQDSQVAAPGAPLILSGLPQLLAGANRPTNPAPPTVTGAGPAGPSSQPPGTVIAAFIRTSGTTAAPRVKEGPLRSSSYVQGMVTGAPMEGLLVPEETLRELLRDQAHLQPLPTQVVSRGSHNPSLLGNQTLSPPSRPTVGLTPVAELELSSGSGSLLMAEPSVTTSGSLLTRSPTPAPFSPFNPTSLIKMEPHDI
# In short: as §1
# [15] = target: T9, ELK4 (Homo sapiens, UniProt P28324-2 1-405); details: protein: recombinant; tags: N-terminal GST; dsDNA, one strand shown
# T9 sequence: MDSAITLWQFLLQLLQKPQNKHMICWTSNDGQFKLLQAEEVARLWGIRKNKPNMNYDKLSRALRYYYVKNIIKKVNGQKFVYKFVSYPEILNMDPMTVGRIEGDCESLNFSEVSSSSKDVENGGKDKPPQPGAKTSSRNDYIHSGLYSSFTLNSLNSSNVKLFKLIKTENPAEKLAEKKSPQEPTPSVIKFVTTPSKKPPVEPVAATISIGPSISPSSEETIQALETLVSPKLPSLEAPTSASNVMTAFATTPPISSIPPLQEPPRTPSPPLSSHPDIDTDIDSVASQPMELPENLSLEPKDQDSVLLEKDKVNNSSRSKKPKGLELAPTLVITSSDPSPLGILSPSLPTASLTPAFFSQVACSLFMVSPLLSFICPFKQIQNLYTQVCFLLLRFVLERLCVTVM
# In short: as §1
# [16] = target: T10, ETV2 (Homo sapiens, UniProt O00321 1-342); details: protein: recombinant; tags: N-terminal GST; dsDNA, one strand shown
# T10 sequence: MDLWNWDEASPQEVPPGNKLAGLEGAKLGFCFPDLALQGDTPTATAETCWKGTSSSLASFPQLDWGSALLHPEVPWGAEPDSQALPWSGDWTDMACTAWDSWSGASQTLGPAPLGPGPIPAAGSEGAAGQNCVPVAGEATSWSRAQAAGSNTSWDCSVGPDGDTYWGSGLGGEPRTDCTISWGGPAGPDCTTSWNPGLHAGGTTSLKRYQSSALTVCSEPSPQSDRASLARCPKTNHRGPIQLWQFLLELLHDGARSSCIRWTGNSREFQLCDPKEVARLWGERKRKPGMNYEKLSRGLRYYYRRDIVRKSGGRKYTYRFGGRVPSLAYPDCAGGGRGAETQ
# In short: as §1
# [17] = target: T11, ELF3 (Homo sapiens, UniProt P78545 1-371); details: protein: recombinant; tags: N-terminal GST; dsDNA, one strand shown
# T11 sequence: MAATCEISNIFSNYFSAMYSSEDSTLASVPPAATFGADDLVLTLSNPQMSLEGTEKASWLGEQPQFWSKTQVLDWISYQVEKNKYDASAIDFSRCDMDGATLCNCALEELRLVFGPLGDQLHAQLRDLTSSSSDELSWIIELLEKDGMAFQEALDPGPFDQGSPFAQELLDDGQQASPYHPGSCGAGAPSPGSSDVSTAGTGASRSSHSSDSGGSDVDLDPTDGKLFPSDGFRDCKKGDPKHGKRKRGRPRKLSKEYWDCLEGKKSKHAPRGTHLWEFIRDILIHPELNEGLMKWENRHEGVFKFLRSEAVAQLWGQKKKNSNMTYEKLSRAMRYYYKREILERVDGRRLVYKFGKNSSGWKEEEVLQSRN
# In short: as §1
# [18] = target: CRX (Homo sapiens, UniProt O43186 1-299); details: protein: recombinant; tags: N-terminal GST; dsDNA, one strand shown
# Chain of CRX (O43186 whole entry): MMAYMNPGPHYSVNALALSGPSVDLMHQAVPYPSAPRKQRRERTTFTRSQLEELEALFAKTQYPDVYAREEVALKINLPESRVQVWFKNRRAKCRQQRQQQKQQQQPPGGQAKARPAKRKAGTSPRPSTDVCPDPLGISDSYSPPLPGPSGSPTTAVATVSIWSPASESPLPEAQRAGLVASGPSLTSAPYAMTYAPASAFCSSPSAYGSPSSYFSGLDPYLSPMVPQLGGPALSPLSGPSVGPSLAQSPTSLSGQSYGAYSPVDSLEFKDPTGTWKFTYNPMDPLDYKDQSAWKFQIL
# In short: as §1
# [19] = target: ETV1 (Homo sapiens, UniProt P50549 1-477); details: protein: recombinant; tags: N-terminal GST; dsDNA, one strand shown
# Chain of ETV1 (P50549 whole entry): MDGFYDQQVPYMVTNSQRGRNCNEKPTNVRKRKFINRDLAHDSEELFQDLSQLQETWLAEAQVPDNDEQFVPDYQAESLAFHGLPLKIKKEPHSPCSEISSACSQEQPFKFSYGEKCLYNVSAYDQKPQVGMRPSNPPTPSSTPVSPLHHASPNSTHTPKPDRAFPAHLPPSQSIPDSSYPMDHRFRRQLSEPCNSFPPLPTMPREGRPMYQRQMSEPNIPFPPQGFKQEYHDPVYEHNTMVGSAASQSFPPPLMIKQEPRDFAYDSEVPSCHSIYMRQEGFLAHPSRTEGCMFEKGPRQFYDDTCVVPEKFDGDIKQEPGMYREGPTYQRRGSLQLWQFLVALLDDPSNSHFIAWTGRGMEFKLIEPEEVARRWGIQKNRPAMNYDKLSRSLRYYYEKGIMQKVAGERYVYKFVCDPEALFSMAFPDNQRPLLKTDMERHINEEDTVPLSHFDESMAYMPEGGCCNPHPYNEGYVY
# In short: as §1
sequence,measurement,setting,value
CTGCAT,binding signal,[1],"1.42 fold enrichment (6-mer frequency, TF over GST control)"
same,binding signal,[2],"1.51 fold enrichment (6-mer frequency, TF over GST control)"
same,binding signal,[3],"1.41 fold enrichment (6-mer frequency, TF over GST control)"
same,binding signal,[4],"1.41 fold enrichment (6-mer frequency, TF over GST control)"
same,binding signal,[5],"1.47 fold enrichment (6-mer frequency, TF over GST control)"
same,binding signal,[6],"1.47 fold enrichment (6-mer frequency, TF over GST control)"
same,binding signal,[7],"1.42 fold enrichment (6-mer frequency, TF over GST control)"
same,binding signal,[8],"1.65 fold enrichment (6-mer frequency, TF over GST control)"
same,binding signal,[9],"1.39 fold enrichment (6-mer frequency, TF over GST control)"
same,binding signal,[10],"1.54 fold enrichment (6-mer frequency, TF over GST control)"
same,binding signal,[11],"1.46 fold enrichment (6-mer frequency, TF over GST control)"
same,binding signal,[12],"1.12 fold enrichment (6-mer frequency, TF over GST control)"
same,binding signal,[13],"1.32 fold enrichment (6-mer frequency, TF over GST control)"
same,binding signal,[14],"1.43 fold enrichment (6-mer frequency, TF over GST control)"
same,binding signal,[15],"1.39 fold enrichment (6-mer frequency, TF over GST control)"
same,binding signal,[16],"1.28 fold enrichment (6-mer frequency, TF over GST control)"
same,binding signal,[17],"1.4 fold enrichment (6-mer frequency, TF over GST control)"
same,binding signal,[18],"1.12 fold enrichment (6-mer frequency, TF over GST control)"
same,binding signal,[19],"1.29 fold enrichment (6-mer frequency, TF over GST control)"
